Results as given in PubChem BioAssay (Tox21).
Values joined by “and” are separate entries in the source; they are usually repeats but may differ in a detail not shown here. Equal values may be shown once. Inconclusive results are not listed. Where a call stands in place of a potency, no number is given. A number with no mark means an inactive call. Active and inactive are the calls of the source. Calls come from the whole dose curve; as a rule, active = well fitted cell-killing curve with a large enough effect in the repeat runs; inconclusive = weak or mixed curves, or effect the other way; inactive = flat fitted curve, though single readings scatter.

Legend:
[1] = cAMP Responsive Elements (CRE) small molecule antagonists, cell-based qHTS assay: qHTS cell viability counter screen (AID 2060913); conditions: CRE-bla HEK293T viability, CellTiter-Glo luminescence, 5 h; series mostly up to 92.4 µM; note: nearly all actives have a fitted effect of over 40% in size
Procedure, shortened: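 Steps: cells plated and held 18 hrs at 37 C/5% CO2; compounds and NKH477 (0.25 uM final) added; 3 hrs incubation; reporter substrate read; CellTiter-Glo added to measure cytotoxicity by luminescence.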

[2] = cAMP Responsive Elements (CRE) small molecule agonists, cell-based qHTS assay: qHTS cell viability counter screen (AID 2060914); conditions: CRE-bla HEK293T viability, CellTiter-Glo luminescence, 5 h; series mostly up to 92.4 µM; note: nearly all actives have a fitted effect of over 50% in size
Procedure, shortened: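 Luminescence read-out (CellTiter-Glo, 30 min RT) of ATP-based viability in CRE-bla HEK 293T cells, run in the same wells as the β-lactamase reporter assay after 3 h compound treatment at 37 °C.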
Potency is the fitted concentration of half-maximal effect.

| Compound | Potency [1] | Potency [2] | viability change, negative = cytotoxic [1] | activity change, negative = cytotoxicity [2] |
| --- | --- | --- | --- | --- |
| O=S(=O)(O)c1cc(Cl)c(Cl)cc1Cl | inactive | inactive |  |  |
| O=C(O)c1cc(O)c(O)c(O)c1 | inactive | inactive |  |  |
| COc1c(N2C[C@@H]3CCCN[C@@H]3C2)c(F)cc2c(=O)c(C(=O)O)cn(C3CC3)c12 | inactive | inactive |  |  |
| CC(=O)c1ccc([N+](=O)[O-])cc1 | inactive | inactive |  |  |
| CCCCCCCCCCCC(=O)[O][Sn]([CH2]CCC)([CH2]CCC)[O]C(=O)CCCCCCCCCCC | inactive | inactive |  |  |
| NNC(=O)c1ccncc1 | inactive | inactive |  |  |
| FC(F)(Cl)C(F)(Cl)Cl | inactive | inactive |  |  |
| CC(C)N1C(=O)c2ccccc2C1=O | inactive | inactive |  |  |
| NC(CSCC(=O)O)C(=O)O (centres undefined) | inactive | inactive |  |  |
| CCCCCCC | inactive | inactive |  |  |
| O=C(NCCCN1CCOCC1)c1ccc(Cl)cc1 | inactive | inactive |  |  |
| CC(=O)OC(C)C | inactive | inactive |  |  |
| COC(=O)c1ccc(C(=O)O)cc1 | inactive | inactive |  |  |
| CSc1ccc(/C=C2/C(C)=C(CC(=O)O)c3cc(F)ccc32)cc1 | inactive | inactive |  |  |
| C(=C\c1ccccc1)/c1ccccc1 | inactive | inactive |  |  |
| Cc1cc(Cc2ccc(N)c(C)c2)ccc1N | inactive | inactive |  |  |
| O=C(O)Cn1c(C(=O)Nc2nc(-c3ccccc3Cl)cs2)cc2ccccc21 | inactive | inactive |  |  |
| CC(=O)Nc1ccc(/C=N/NC(N)=S)cc1 | inactive | inactive |  |  |
| CN(CCCN1c2ccccc2CCc2ccccc21)CC(=O)c1ccc(Cl)cc1 | inactive | inactive |  |  |
| O=C1OCc2ccccc21 | inactive | inactive |  |  |
| CCCCCCCC(=O)OCCCCCC | inactive | inactive |  |  |
| CC(CN)CCCN (centres undefined) | inactive | inactive |  |  |
| COCCOC(=O)CC#N | inactive | inactive |  |  |
| Nc1nnc(-c2cccc(Cl)c2Cl)c(N)n1 | inactive | inactive |  |  |
| CN(c1nccc(=O)[nH]1)C1CCN(c2nc3ccccc3n2Cc2ccc(F)cc2)CC1 | inactive | inactive |  |  |

| Compound | Potency [1] | Potency [2] | viability change, negative = cytotoxic [1] | activity change, negative = cytotoxicity [2] |
| --- | --- | --- | --- | --- |
| CC(=O)C(C)O (centres undefined) | inactive | inactive |  |  |
| CSc1ccc(C=O)cc1 | inactive | inactive |  |  |
| CCCCCSCCCCC | inactive | inactive |  |  |
| C/C=C1\[C@H]2C=C(C)C[C@]1(N)c1ccc(=O)[nH]c1C2 | inactive | inactive |  |  |
| O=C(/C=C/c1ccccc1)OCCCc1ccccc1 | inactive | inactive |  |  |
| COc1ccc2cc(CCC(C)=O)ccc2c1 | inactive | inactive |  |  |
| O=[N+]([O-])c1ccc(Oc2ccc([N+](=O)[O-])cc2)cc1 | inactive | inactive |  |  |
| N[C@@H](CCC(=O)Nc1ccc([N+](=O)[O-])cc1)C(=O)O | inactive | inactive |  |  |
| O=C(O)C1(C(=O)O)CCC1.[NH2-].[NH2-].[Pt+2] | inactive | inactive |  |  |
| Nc1ccc(O)cc1 | inactive | inactive |  |  |
| Cc1ccc2n[nH]nc2c1 | inactive | inactive |  |  |
| COC(=O)CCC(=O)OC | inactive | inactive |  |  |
| C[N+](C)(C)CCCCCCCCCC[N+](C)(C)C | inactive | inactive |  |  |
| c1ccc2sc(SSc3nc4ccccc4s3)nc2c1 |  |  | 2.3% [at 18.9 µM] | -2.25% [at 18.9 µM] |
| NC(=S)NNC(N)=S | inactive | inactive |  |  |
| Nc1c2c(nc3ccccc13)CCCC2 | inactive | inactive |  |  |
| COC(=O)CCCCCCCCC(=O)OC | inactive | inactive |  |  |
| CC(=O)Oc1cccc2c1C(=O)c1c(OC(C)=O)cc(C(=O)O)cc1C2=O | inactive | inactive |  |  |
| CCC(C)(C)CC | inactive | inactive |  |  |
| CCCCCCCCS(=O)(=O)O | inactive | inactive |  |  |
| CCCCCCc1ccc(-c2ccc(C#N)cc2)cc1 | inactive | inactive |  |  |
| C=C(C)C1CC=C(C)CC1 (centres undefined) | inactive | inactive |  |  |
| CC/C=C/CCCCCCCCCCOC(C)=O | inactive | inactive |  |  |
| O=S(=O)(O)c1cc(S(=O)(=O)O)c2ccc3c(S(=O)(=O)O)cc(S(=O)(=O)O)c4ccc1c2c43 |  |  | 3.35% [at 18.9 µM] | -11.7% [at 18.9 µM] |
| OC/C(Br)=C(\Br)CO | inactive | inactive |  |  |

| Compound | Potency [1] | Potency [2] | viability change, negative = cytotoxic [1] | activity change, negative = cytotoxicity [2] |
| --- | --- | --- | --- | --- |
| CCOC(=O)c1ccc(I)cc1 | inactive | inactive |  |  |
| C=C(C)C(=O)O | inactive | inactive |  |  |
| CCCCCCCOC(=O)c1ccccc1C(=O)OCCCCCCC | inactive | inactive |  |  |
| O=c1cc[nH]cc1 | inactive | inactive |  |  |
| CC1CCC(=O)C1=O (centres undefined) | inactive | inactive |  |  |
| CCc1nnc(NS(=O)(=O)c2ccc(N)cc2)s1 | inactive | inactive |  |  |
| CCCCC(CC)CNCC(CC)CCCC (centres undefined) | inactive | inactive |  |  |
| CC(C)(C)c1cc(C(C)(C)C)c(O)c(C(C)(C)C)c1 | inactive | inactive |  |  |
| O=C1CCC(=O)O1 | inactive | inactive |  |  |
| COc1ccc(Cl)cc1C | inactive | inactive |  |  |
| C=C(C)C(=O)OCCC(F)(F)C(F)(F)C(F)(F)C(F)(F)C(F)(F)C(F)(F)F | inactive | inactive |  |  |
| COc1ccccc1[N+](=O)[O-] | inactive | inactive |  |  |
| CC(C)=CC(C)(C)C | inactive | inactive |  |  |
| OCC(CO)(CBr)CBr | inactive | inactive |  |  |
| C1CCN(CN2CCCCC2)CC1 | inactive | inactive |  |  |
| CCCCCCCCCCCCCC=O |  |  | -4.53% [at 8.39 µM] | 15.9% [at 8.39 µM] |
| O=C(Nc1ccc(Cl)cc1)Nc1ccc(Cl)c(Cl)c1 | inactive | inactive |  |  |
| CCC(=O)OC/C=C/c1ccccc1 | inactive | inactive |  |  |
| COc1cc(C(=S)N2CCOCC2)cc(OC)c1OC | inactive | inactive |  |  |
| CC[C@@]1(O)C(=O)OCc2c1cc1n(c2=O)Cc2c-1nc1ccccc1c2/C=N/OC(C)(C)C | inactive | inactive |  |  |
| CCCCNc1ccc(C(=O)OCCN(C)C)cc1 | inactive | inactive |  |  |
| CC(C)NCC(O)COc1ccc(CC(N)=O)cc1 (centres undefined) | inactive | inactive |  |  |
| C=C1C2CCC(C2)C1(C)C (centres undefined) | inactive | inactive |  |  |
| C=C(C)C(=O)OCC(CC)(COC(=O)C(=C)C)COC(=O)C(=C)C | inactive | inactive |  |  |
| CCCCC(CC)COC(=O)c1ccccc1O (centres undefined) | inactive | inactive |  |  |

| Compound | Potency [1] | Potency [2] | viability change, negative = cytotoxic [1] | activity change, negative = cytotoxicity [2] |
| --- | --- | --- | --- | --- |
| CCCC(=O)Nc1ccc(OCC(O)CNC(C)C)c(C(C)=O)c1 (centres undefined) | inactive | inactive |  |  |
| CCCCCC/C(C=O)=C\c1ccccc1 | inactive | inactive |  |  |
| O=C(CS)Nc1ccccc1 | inactive | inactive |  |  |
| OC[C@@H](O)[C@@H](O)CO | inactive | inactive |  |  |
| CC(C)CC(=O)OCc1ccccc1 | inactive | inactive |  |  |
| O=C=NCc1cccc(CN=C=O)c1 |  |  | 5.35% [at 18.9 µM] | -0.289% [at 18.9 µM] |
| O=C(O)Cc1cc(I)c(Oc2ccc(O)c(I)c2)c(I)c1 | inactive | inactive |  |  |
| O=C(O)CCCC[P+](c1ccccc1)(c1ccccc1)c1ccccc1 | inactive | inactive |  |  |
| CCCCOC(=O)CC(CC(=O)OCCCC)(OC(C)=O)C(=O)OCCCC | inactive | inactive |  |  |
| COCC(C)N (centres undefined) | inactive | inactive |  |  |
| C=CC(=O)OCCCCCCCC | inactive | inactive |  |  |
| CC(c1cc2ccccc2s1)N(O)C(N)=O (centres undefined) | inactive | inactive |  |  |
| O=C1c2ccccc2-c2ccccc21 | inactive | inactive |  |  |
| COC(=O)/C=C/c1ccccc1 | inactive | inactive |  |  |
| CCOC(=S)SSC(=S)OCC | inactive | inactive |  |  |
| CCc1cc(C(C)(C)C)c(O)c(C(C)(C)C)c1 | inactive | inactive |  |  |
| CC(=O)OCC1=C(C(=O)O)N2C(=O)[C@@H](NC(=O)CSc3ccncc3)[C@H]2SC1 | inactive | inactive |  |  |
| c1ccc2cnncc2c1 | inactive | inactive |  |  |
| CCCCCN(CCCOC)C(=O)C(CCC(=O)O)NC(=O)c1ccc(Cl)c(Cl)c1 (centres undefined) | inactive | inactive |  |  |
| CSc1ccc(C(=O)c2[nH]c(=O)[nH]c2C)cc1 | inactive | inactive |  |  |
| Cc1cc(Cc2cc(C)cc(C(C)(C)C)c2O)c(O)c(C(C)(C)C)c1 | 54.8 µM (active) and 40.3 µM (active) | 34.6 µM (active) and 54.5 µM (active) |  |  |
| CCCCOCCOCCOCc1cc2c(cc1CCC)OCO2 | inactive | inactive |  |  |
